# Measurements: PubChem BioAssay
# Results filed as inconclusive are left out. Calls of active or inactive are those of the source.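 The calls were made as follows, unless noted: active = normalized viability below 100% at a tested concentration; inactive = the rest.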
# Experiments:
# [1] = viability loss in pontine glioma line – cell-based, SU-DIPG-XIII, MIPE4.0, CellTiter-Glo, qHTS, dose response (AID 1347061; cut-off not given, nearly all actives have AC50 up to about 37 µM;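 also: cells exposed to compound for 48 hours before readout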); settings: CellTiter-Glo ATP luminescence
# [2] = viability loss in pontine glioma line – cell-based, JHH-DIPG-1, MIPE4.0, CellTiter-Glo, qHTS, dose response (AID 1347062; cut-off not given, nearly all actives have AC50 up to about 27 µM;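 as to AC50: cells exposed to compound for two days before readout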); settings: JHH-DIPG-1 viability, CellTiter-Glo ATP luminescence
# [3] = viability loss in pontine glioma line – cell-based, SU-DIPG-IV, MIPE4.0, CellTiter-Glo, qHTS, dose response (AID 1347063; cut-off not given, nearly all actives have AC50 up to about 30 µM;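 also: compound exposure lasted 48 hours before the viability readout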); settings: CellTiter-Glo ATP luminescence
# [4] = viability loss in pontine glioma line – cell-based, SU-DIPG-XIII, MIPE5.0, CellTiter-Glo, qHTS, dose response (AID 1347064; cut-off not given, nearly all actives have AC50 up to about 23 µM;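 as to AC50: cells exposed to compound for 48 hours before the viability read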); settings: CellTiter-Glo ATP luminescence
# [5] = viability loss in pontine glioma line – cell-based, SU-DIPG-XXV, MIPE5.0, CellTiter-Glo, qHTS, dose response (AID 1347065; cut-off not given, nearly all actives have AC50 up to about 26 µM;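 also: cells exposed to compound for 48 hours before ATP readout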); settings: CellTiter-Glo ATP luminescence
# [6] = JHH-DIPG-1 glioma cell viability, MIPE5.0 library, CellTiter-Glo luminescence, qHTS (AID 1347067; cut-off not given, nearly all actives have AC50 up to about 26 µM;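 also: cells exposed to compound for 48 hours before readout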); settings: JHH-DIPG-1 glioma viability, CellTiter-Glo ATP luminescence
# [7] = compounds altering HSF1 focus formation in cells – imaging, Selleck Cancer Library (AID 1347162; in the data active = plate-normalised HSF1 focus index below about 0.46); settings: human cells, HSF1 nuclear foci imaging, at 10 µM; SSMD: measured here: HSF1 foci SSMD mean; cell count: measured here: cell number; plate-normalised HSF1 focus index: stronger effect = lower value
# [8] = drug combination growth inhibition, ovarian cancer – cell-based, oncology-focused library, rucaparib conditional, profiling panel (AID 1508598); settings: patient-derived ovarian cancer cells, CellTiter-Glo viability, 144 h, stronger effect = lower value
# [9] = growth inhibition of DIPG cells – cell-based, MIPE4.0 library, CellTiter-Glo luminescence, qHTS (AID 1347066; cut-off not given, nearly all actives have AC50 up to about 30 µM;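 also: cells exposed to compound for 48 hours before readout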); settings: SU-DIPG-VI viability, CellTiter-Glo ATP luminescence
# [10] = growth inhibition of DIPG cells – cell-based, MIPE5.0 library, qHTS (AID 1347068; cut-off not given, nearly all actives have IC50 up to about 30 µM;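 as to IC50: cells exposed to compound for 48 hours before viability readout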); settings: SU-DIPG-XXV viability
# [11] = viability loss with induced miR-34 in A549 – imaging, A549 dox-inducible miR-34, nuclei and caspase counts, primary screen (AID 1347080;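 active = compounds whose cell count with miR-34 switched on is under 0.7 times the count with it off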); settings: A549 miR-34 inducible, Hoechst nuclei count, 48 h
# [12] = MELAS cybrid and Rieske KO viability enhancers – cell-based, MELAS cybrids, Rieske KO mouse fibroblasts, CellTiter-Glo, primary screen (AID 1508586;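 active = mean z-score across replicates of 1.96 or higher in either the MELAS or the Rieske mutant cell line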;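 also: z relative to plate mean and SD of compound and empty wells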); settings: low glucose
# [13] = viability loss in pontine glioma line – cell-based, SU-DIPG-XVII, MIPE5.0, CellTiter-Glo, qHTS, dose response (AID 1347060; cut-off not given, nearly all actives have AC50 up to about 26 µM;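 as to AC50: cells exposed to compound for 48 hours before viability readout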); settings: CellTiter-Glo ATP luminescence
# [14] = at 0.000305 µM, OCI-C5x cells, with rucaparib 10 µM, 100% = cells with rucaparib alone
# [15] = at 0.000305 µM, OCI-C5x cells, without rucaparib
# [16] = at 0.000305 µM, OCI-P5x cells, with rucaparib 20 µM, 100% = cells with rucaparib alone
# [17] = at 0.000305 µM, OCI-P5x cells, without rucaparib
# [18] = at 0.00122 µM, OCI-C5x cells, with rucaparib 10 µM, 100% = cells with rucaparib alone
# [19] = at 0.00122 µM, OCI-C5x cells, without rucaparib
# [20] = at 0.00122 µM, OCI-P5x cells, with rucaparib 20 µM, 100% = cells with rucaparib alone
# [21] = at 0.00122 µM, OCI-P5x cells, without rucaparib
# [22] = at 0.00488 µM, OCI-C5x cells, with rucaparib 10 µM, 100% = cells with rucaparib alone
# [23] = at 0.00488 µM, OCI-C5x cells, without rucaparib
# [24] = at 0.00488 µM, OCI-P5x cells, with rucaparib 20 µM, 100% = cells with rucaparib alone
# [25] = at 0.00488 µM, OCI-P5x cells, without rucaparib
# [26] = at 0.0195 µM, OCI-C5x cells, with rucaparib 10 µM, 100% = cells with rucaparib alone
# [27] = at 0.0195 µM, OCI-C5x cells, without rucaparib
# [28] = at 0.0195 µM, OCI-P5x cells, with rucaparib 20 µM, 100% = cells with rucaparib alone
# [29] = at 0.0195 µM, OCI-P5x cells, without rucaparib
# [30] = at 0.0781 µM, OCI-C5x cells, with rucaparib 10 µM, 100% = cells with rucaparib alone
# [31] = at 0.0781 µM, OCI-C5x cells, without rucaparib
# [32] = at 0.0781 µM, OCI-P5x cells, with rucaparib 20 µM, 100% = cells with rucaparib alone
# [33] = at 0.0781 µM, OCI-P5x cells, without rucaparib
# [34] = at 0.313 µM, OCI-C5x cells, with rucaparib 10 µM, 100% = cells with rucaparib alone
# [35] = at 0.313 µM, OCI-C5x cells, without rucaparib
# [36] = at 0.313 µM, OCI-P5x cells, with rucaparib 20 µM, 100% = cells with rucaparib alone
# [37] = at 0.313 µM, OCI-P5x cells, without rucaparib
# [38] = at 1.25 µM, OCI-C5x cells, with rucaparib 10 µM, 100% = cells with rucaparib alone
# [39] = at 1.25 µM, OCI-C5x cells, without rucaparib
# [40] = at 1.25 µM, OCI-P5x cells, with rucaparib 20 µM, 100% = cells with rucaparib alone
# [41] = at 1.25 µM, OCI-P5x cells, without rucaparib
# [42] = at 5 µM, OCI-C5x cells, with rucaparib 10 µM, 100% = cells with rucaparib alone
# [43] = at 5 µM, OCI-C5x cells, without rucaparib
# [44] = at 5 µM, OCI-P5x cells, with rucaparib 20 µM, 100% = cells with rucaparib alone
# [45] = at 5 µM, OCI-P5x cells, without rucaparib
# [46] = stronger effect = lower value, cell number ratio, induced over uninduced
# [47] = measured here: relative caspase fold change +Dox/-Dox
# [48] = measured here: total cells with miR-34 induction, stronger effect = lower value
# [49] = measured here: total cells without miR-34 induction
# [50] = MELAS cybrid survival, CellTiter-Glo 48 h, stronger effect = higher value
# [51] = Rieske KO mouse fibroblast survival, CellTiter-Glo 72 h
smiles,measurement,setting,value
CCOc1cc2ncc(C#N)c(Nc3ccc(F)c(Cl)c3)c2cc1NC(=O)/C=C/CN(C)C,outcome,[1],inactive
same,AC50,[2],7.43 µM (active)
same,AC50,[3],0.833 µM (active)
same,AC50,[4],5.9 µM (active)
same,AC50,[5],0.934 µM (active)
same,AC50,[6],9.34 µM (active)
same,SSMD,[7],3.17
same,cell count,[7],7120
same,plate-normalised HSF1 focus index,[7],1.19 (inactive)
same,viability,[8]; [14],117% (inactive)
same,viability,[8]; [15],129% (inactive)
same,viability,[8]; [16],106% (inactive)
same,viability,[8]; [17],117% (inactive)
same,viability,[8]; [18],115% (inactive)
same,viability,[8]; [19],115% (inactive)
same,viability,[8]; [20],105% (inactive)
same,viability,[8]; [21],119% (inactive)
same,viability,[8]; [22],105% (inactive)
same,viability,[8]; [23],126% (inactive)
same,viability,[8]; [24],112% (inactive)
same,viability,[8]; [25],121% (inactive)
same,viability,[8]; [26],104% (inactive)
same,viability,[8]; [27],122% (inactive)
same,viability,[8]; [28],67.4% (active)
same,viability,[8]; [29],81.4% (active)
same,viability,[8]; [30],89.4% (active)
same,viability,[8]; [31],103% (inactive)
same,viability,[8]; [32],104% (inactive)
same,viability,[8]; [33],117% (inactive)
same,viability,[8]; [34],33.8% (active)
same,viability,[8]; [35],83.6% (active)
same,viability,[8]; [36],87.8% (active)
same,viability,[8]; [37],103% (inactive)
same,viability,[8]; [38],17.6% (active)
same,viability,[8]; [39],47.6% (active)
same,viability,[8]; [40],66.1% (active)
same,viability,[8]; [41],91.8% (active)
same,viability,[8]; [42],1.66% (active)
same,viability,[8]; [43],3.35% (active)
same,viability,[8]; [44],1.19% (active)
same,viability,[8]; [45],1.58% (active)
CO[C@H]1C(=O)[C@]2(C)[C@@H](OC)C[C@H]3OC[C@@]3(OC(C)=O)[C@H]2[C@H](OC(=O)c2ccccc2)[C@]2(O)C[C@H](OC(=O)[C@H](O)[C@@H](NC(=O)OC(C)(C)C)c3ccccc3)C(C)=C1C2(C)C,outcome,[1],inactive
same,outcome,[2],inactive
same,outcome,[3],inactive
same,outcome,[4],inactive
same,AC50,[5],0.00186 µM (active)
same,outcome,[9],inactive
same,outcome,[6],inactive
CNC(=O)c1ccc(-c2cnc3ncc(Cc4ccc5ncccc5c4)n3n2)cc1F,outcome,[1],inactive
same,outcome,[2],inactive
same,outcome,[3],inactive
same,outcome,[4],inactive
same,outcome,[5],inactive
same,outcome,[9],inactive
same,outcome,[10],inactive
CC(C)n1nc(-c2ccc3oc(N)nc3c2)c2c(N)ncnc21,AC50,[1],9.35 µM (active)
same,AC50,[2],8.33 µM (active)
same,AC50,[3],3.72 µM (active)
same,AC50,[4],1.18 µM (active)
same,AC50,[5],0.0661 µM (active)
same,AC50,[9],18.7 µM (active)
same,AC50,[6],1.18 µM (active)
same,IC50,[10],4.17 µM (active)
same,fold change,[11]; [46],0.877 (inactive)
same,fold change,[11]; [47],0.45
same,cell count,[11]; [48],2980
same,cell count,[11]; [49],3400
same,SSMD,[7],0.57
same,cell count,[7],6620
same,plate-normalised HSF1 focus index,[7],1.03 (inactive)
same,z-score,[12]; [50],2.73 (active)
same,z-score,[12]; [51],-2.58
same,viability,[8]; [14],109% (inactive)
same,viability,[8]; [15],109% (inactive)
same,viability,[8]; [16],96.2% (active)
same,viability,[8]; [17],92.8% (active)
same,viability,[8]; [18],113% (inactive)
same,viability,[8]; [19],121% (inactive)
same,viability,[8]; [20],92.7% (active)
same,viability,[8]; [21],90.7% (active)
same,viability,[8]; [22],100% (inactive)
same,viability,[8]; [23],123% (inactive)
same,viability,[8]; [24],80.8% (active)
same,viability,[8]; [25],79.2% (active)
same,viability,[8]; [26],87.5% (active)
same,viability,[8]; [27],88.1% (active)
same,viability,[8]; [28],56.8% (active)
same,viability,[8]; [29],52.8% (active)
same,viability,[8]; [30],70.4% (active)
same,viability,[8]; [31],62.2% (active)
same,viability,[8]; [32],43.5% (active)
same,viability,[8]; [33],37.2% (active)
same,viability,[8]; [34],61.9% (active)
same,viability,[8]; [35],55.6% (active)
same,viability,[8]; [36],36.9% (active)
same,viability,[8]; [37],26.5% (active)
same,viability,[8]; [38],51.8% (active)
same,viability,[8]; [39],47.4% (active)
same,viability,[8]; [40],29% (active)
same,viability,[8]; [41],22.9% (active)
same,viability,[8]; [42],39% (active)
same,viability,[8]; [43],31.9% (active)
same,viability,[8]; [44],19.5% (active)
same,viability,[8]; [45],15.8% (active)
CO[C@H]1/C=C/O[C@@]2(C)Oc3c(C)c(O)c4c(O)c(c5c(c4c3C2=O)=NC2(CCN(CC(C)C)CC2)N=5)NC(=O)/C(C)=C/C=C/[C@H](C)[C@H](O)[C@@H](C)[C@@H](O)[C@@H](C)[C@H](OC(C)=O)[C@@H]1C,outcome,[1],inactive
same,outcome,[2],inactive
same,outcome,[3],inactive
same,outcome,[4],inactive
CN1C(=O)C[C@H](C(=O)N[C@@H](Cc2cnc[nH]2)C(=O)N2CCC[C@H]2C(N)=O)NC1=O,outcome,[1],inactive
CCOC(=O)[C@@H](N)CCC(=O)N[C@@H](CSCc1ccccc1)C(=O)N[C@@H](C(=O)OCC)c1ccccc1,outcome,[1],inactive
same,outcome,[2],inactive
same,outcome,[3],inactive
same,AC50,[4],18.6 µM (active)
same,AC50,[5],26.3 µM (active)
same,AC50,[6],23.5 µM (active)
same,outcome,[10],inactive
CNC(=O)[C@@H](NC(=O)[C@H](CC(C)C)[C@H](O)C(=O)NO)C(C)(C)C,AC50,[13],18.6 µM (active)
same,outcome,[10],inactive
same,SSMD,[7],3.3
same,cell count,[7],6770
same,plate-normalised HSF1 focus index,[7],1.2 (inactive)
O=C(CC12CC3CC(CC(C3)C1)C2)Nc1cccc2nc(NCCNCCO)ccc12,AC50,[1],14.8 µM (active)
same,AC50,[2],20.9 µM (active)
same,AC50,[3],10.5 µM (active)
same,outcome,[4],inactive
CCN(c1cc(-c2ccc(CN3CCOCC3)cc2)cc(C(=O)NCc2c(C)cc(C)[nH]c2=O)c1C)C1CCOCC1,outcome,[13],inactive
same,outcome,[10],inactive
same,fold change,[11]; [46],0.946 (inactive)
same,fold change,[11]; [47],0.487
same,cell count,[11]; [48],7910
same,cell count,[11]; [49],8360
same,z-score,[12]; [50],-0.348 (inactive)
same,z-score,[12]; [51],-0.95
C[C@@]12C(=O)OC(=O)[C@@]1(C)C1CCC2O1,AC50,[1],1.66 µM (active)
same,AC50,[2],2.64 µM (active)
same,AC50,[3],1.48 µM (active)
O=C(NCCCCN1CCOCC1)c1cc2ccccc2o1,outcome,[1],inactive
same,outcome,[2],inactive
same,outcome,[3],inactive
same,outcome,[4],inactive
same,outcome,[5],inactive
same,outcome,[9],inactive
same,AC50,[6],23.5 µM (active)
same,outcome,[10],inactive
O=[N+]([O-])c1ccc(Nc2ccccc2-c2ccccc2)c2nonc12,outcome,[1],inactive
same,outcome,[2],inactive
same,outcome,[3],inactive
same,AC50,[4],23.5 µM (active)
same,AC50,[5],18.6 µM (active)
same,AC50,[9],20.9 µM (active)
same,AC50,[6],23.5 µM (active)
